From PubChem BioAssay (NCATS)
Results filed as inconclusive are left out. Calls of active or inactive are those of the source. Calls follow the shape of the dose curve; as a rule, active = well fitted curve in the direction sought with a large enough effect; inconclusive = small, poorly fitted or top-dose-only effect, or another doubt; inactive = no such curve, though single readings can be large; an effect the other way counts as inactive or inconclusive.

Tests used:
[1] = qHTS of pediatric cancer cell lines to identify multiple opportunities for drug repurposing: Confirmatory screen for SJ-GBM2 cells (AID 1347116); also: nearly all actives have a fitted effect of over 60% in size
Procedure, shortened: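 Viability measured as metabolically active cells via CellTiter-Glo luminescence following 48 hours of compound exposure, 11-point dilutions in confirmatory testing. 500-1,000 cells/well plated 5 hours before dosing; controls were DMSO and 2.3 µM bortezomib.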

[2] = qHTS of pediatric cancer cell lines to identify multiple opportunities for drug repurposing: Confirmatory screen for BT-37 cells (AID 1347117); also: nearly all actives have a fitted effect of over 55% in size
Procedure, shortened: (§1)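 Cells (500-1,000/well) in growth media were settled 5 h at 37 degrees C, then given compounds for 48 h. Viability was read as CellTiter-Glo luminescence. Primary runs used MIPE at 11 points (0.78 nM-46 µM) and NPC at 8 points (0.59 nM-46 µM); follow-ups used 11 points.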

[3] = qHTS of pediatric cancer cell lines to identify multiple opportunities for drug repurposing: Confirmatory screen for TC32 cells (AID 1347118);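 also: cells exposed to compound for 48 h before the read; nearly all actives have a fitted effect of over 65% in size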
Procedure, shortened: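 Measured quantity: luminescence from CellTiter-Glo, reflecting metabolically active TC32 cells following 48 h of compound. Curves came straight from multi-point titrations, with 8 or 11 points in primary and 11 in confirmatory screening.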

[4] = qHTS of pediatric cancer cell lines to identify multiple opportunities for drug repurposing: Confirmatory screen for U-2 OS cells (AID 1347122); also: nearly all actives have a fitted effect of over 65% in size
Procedure, shortened: as §1

[5] = qHTS of pediatric cancer cell lines to identify multiple opportunities for drug repurposing: Confirmatory screen for Rh41 cells (AID 1347123);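 also: 48 h compound exposure; nearly all actives have a fitted effect of over 60% in size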
Procedure, shortened: as §1

[6] = qHTS of pediatric cancer cell lines to identify multiple opportunities for drug repurposing: Confirmatory screen for RD cells (AID 1347124);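 also: cells exposed to compound for 48 h before viability readout; nearly all actives have a fitted effect of over 65% in size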
Procedure, shortened: as §1

[7] = qHTS of pediatric cancer cell lines to identify multiple opportunities for drug repurposing: Confirmatory screen for Rh18 cells (AID 1347125); also: nearly all actives have a fitted effect of over 55% in size
Procedure, shortened: as §1

[8] = qHTS of pediatric cancer cell lines to identify multiple opportunities for drug repurposing: Confirmatory screen for Rh30 cells (AID 1347126); also: nearly all actives have a fitted effect of over 55% in size
Procedure, shortened: as §1

[9] = qHTS of pediatric cancer cell lines to identify multiple opportunities for drug repurposing: Confirmatory screen for Saos-2 cells (AID 1347127); also: nearly all actives have a fitted effect of over 60% in size
Procedure, shortened: as §1

[10] = qHTS of pediatric cancer cell lines to identify multiple opportunities for drug repurposing: Confirmatory screen for OHS-50 cells (AID 1347128);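 also: compound exposure lasted 48 h at 37 degrees C; nearly all actives have a fitted effect of over 55% in size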
Procedure, shortened: as §1

[11] = qHTS of pediatric cancer cell lines to identify multiple opportunities for drug repurposing: Confirmatory screen for SK-N-SH cells (AID 1347129);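 also: cells exposed to compound for 48 h before viability read; nearly all actives have a fitted effect of over 60% in size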
Procedure, shortened: as §1

[12] = system: Zika virus NS2B-NS3 protease; assay: Primary screen GU AMC qHTS for Zika virus inhibitors (AID 1347154); also: nearly all actives have a fitted effect of over 70% in size
Procedure, shortened: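 Unlinked Zika NS2B hydrophilic domain/NS3 protease domain noncovalent complex (25 nM final) in 10 mM Tris-HCl pH 8.0, 0.01% Tween 20, with AMC peptide substrate. Fluorescence (ex 340, em 450 nm) change over 15 min, room temperature; percent inhibition fitted to 4-parameter Hill equation.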

[13] = qHTS of pediatric cancer cell lines to identify multiple opportunities for drug repurposing: Confirmatory screen for MG 63 (6-TG R) cells (AID 1347119); also: nearly all actives have a fitted effect of over 55% in size
Procedure, shortened: as §1

Furin (Homo sapiens) = Furin (Homo sapiens) (UniProt P09958); assay: Furin counterscreen qHTS for Zika virus inhibitors (AID 1347149); also: nearly all actives have a fitted effect of over 70% in size
Procedure, shortened: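 Counterscreen measures cleavage of 2 microM BOC-RVRR-AMC, below its ~15 microM Km, by 5 nM full-length human furin at pH 7.0 after a 15-min compound preincubation. Inhibition derives from the 15-min fluorescence increase at 37C.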

[14] = system: Zika virus NS2B-NS3 protease (linked construct); assay: Confirmatory screen NINDS AMC qHTS for Zika virus inhibitors (AID 1347152); also: nearly all actives have a fitted effect of over 70% in size
Procedure, shortened: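 IC50s from 4-parameter Hill fits of percent inhibition, based on AMC fluorescence gain (340/450 nm) over 15 min with 10 microM Bz-Nle-KRR-AMC. Enzyme: 1 nM linked NS2B-NS3 in Tris-HCl pH 8.0; 15-min compound preincubation.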

[15] = system: Zika virus NS2B-NS3 protease (unlinked complex); assay: Confirmatory screen GU AMC qHTS for Zika virus inhibitors (AID 1347153); also: nearly all actives have a fitted effect of over 70% in size
Procedure, shortened: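 Unlinked enzyme 25 nM, Tris pH 8.0/0.01% Tween 20; cpd 15 min RT, dark; + AMC substrate 10 µM (Km 18.3 µM); 340/450 nm read at t0 and 15 min; % inhibition → 4-param fit.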

[16] = qHTS of pediatric cancer cell lines to identify multiple opportunities for drug repurposing: Confirmatory screen for control Hh wild type fibroblast cells (AID 1347121); also: nearly all actives have a fitted effect of over 70% in size
Procedure, shortened: as §1

Measured: Potency
Potency is read from the fitted curve at half-maximal effect.

Sequence of Furin (Homo sapiens) (P09958 whole entry, looked up): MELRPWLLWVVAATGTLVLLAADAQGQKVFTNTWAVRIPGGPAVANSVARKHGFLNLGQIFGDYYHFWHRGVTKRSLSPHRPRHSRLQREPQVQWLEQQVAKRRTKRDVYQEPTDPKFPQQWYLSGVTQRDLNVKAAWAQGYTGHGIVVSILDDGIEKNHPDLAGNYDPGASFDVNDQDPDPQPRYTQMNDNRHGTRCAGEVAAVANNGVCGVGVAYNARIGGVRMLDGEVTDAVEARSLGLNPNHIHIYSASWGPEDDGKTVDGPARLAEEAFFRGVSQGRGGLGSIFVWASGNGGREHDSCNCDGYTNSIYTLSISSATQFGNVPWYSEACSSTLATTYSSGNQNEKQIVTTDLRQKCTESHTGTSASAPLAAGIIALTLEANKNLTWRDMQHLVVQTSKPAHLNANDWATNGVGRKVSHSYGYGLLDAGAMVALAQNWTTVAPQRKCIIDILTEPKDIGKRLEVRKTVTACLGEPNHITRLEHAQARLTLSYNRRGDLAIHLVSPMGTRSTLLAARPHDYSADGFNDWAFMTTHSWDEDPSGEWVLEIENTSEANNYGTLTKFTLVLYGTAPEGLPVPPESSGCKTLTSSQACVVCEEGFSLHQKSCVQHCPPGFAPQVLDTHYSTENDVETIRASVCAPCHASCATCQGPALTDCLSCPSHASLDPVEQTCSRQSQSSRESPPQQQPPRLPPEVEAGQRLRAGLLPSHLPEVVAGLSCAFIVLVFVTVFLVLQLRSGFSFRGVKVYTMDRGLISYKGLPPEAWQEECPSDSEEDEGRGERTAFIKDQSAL

Cc1ccc(-c2ncn(-c3ccc(Nc4nccc(-c5cccc(N6CCOCC6)c5)n4)cc3)n2)cn1
active: [1] 0.24 µM | [2] 0.0851 µM | [3] 0.135 µM | [4] 0.24 µM | [5] 0.151 µM | [6] 0.24 µM | [7] 0.107 µM | [8] 0.12 µM | [9] 0.107 µM | [10] 0.537 µM | [11] 0.303 µM
inactive: [12]

COc1cc2c(Oc3ccc(NC(=O)C4(C(=O)Nc5ccc(F)cc5)CC4)cc3F)ccnc2cc1OCCCN1CCOCC1
inactive: [12]
active: [1] 5.22 µM | [2] 10.4 µM | [3] 1.85 µM | [13] 7.37 µM | [4] 8.27 µM | [5] 7.37 µM | [7] 7.37 µM | [9] 4.14 µM | [10] 3.69 µM | [11] 1.87 µM

CCn1cc(-c2ccnc3[nH]c(-c4cccc(CN(C)C)c4)cc23)c(-c2ccc(NC(=O)N(C)C)cc2)n1
active: [1] 0.928 µM | [2] 5.22 µM | [3] 0.0465 µM | [13] 1.85 µM | [5] 1.85 µM | [7] 16.5 µM | [8] 0.293 µM | [9] 16.5 µM | [11] 2.96 µM | Furin (Homo sapiens) 21.5 µM

CCS(=O)(=O)c1cccc(-c2cc(C(=O)NC3CCN(C)CC3)c(C)c3[nH]c4ncc(C)cc4c23)c1
active: [1] 5.22 µM | [2] 1.85 µM | [3] 0.117 µM | [4] 10.4 µM | [5] 0.657 µM | [6] 2.61 µM | [7] 1.85 µM | [8] 0.522 µM | [9] 1.04 µM | [10] 1.85 µM | [11] 2.09 µM | Furin (Homo sapiens) 24.1 µM | [14] 24.1 µM | [15] 24.1 µM | [12] 24.1 µM

Cc1ccc(C(N)=O)cc1Nc1nccc(-c2cn(C(C)C)c3cnccc23)n1
active: [1] 21.4 µM | [2] 6.76 µM | [3] 7.59 µM | [4] 15.1 µM | [5] 13.5 µM | [9] 21.4 µM | [10] 12 µM | [11] 6.79 µM
inactive: [16] | [12]

O=c1[nH]nc(Sc2ncc([N+](=O)[O-])s2)n1-c1ccc2c(c1)OCCO2
active: [1] 13.1 µM | [2] 16.5 µM | [3] 6.57 µM | [13] 11.7 µM | [4] 9.27 µM | [5] 10.4 µM | [8] 7.37 µM | [9] 8.27 µM | [10] 13.1 µM | [11] 9.35 µM
inactive: [12]

CNC(=O)c1c(F)cccc1Nc1nc(Nc2cc3c(cc2OC)CCN3C(=O)CN(C)C)nc2[nH]ccc12
inactive: [12]
active: [1] 0.928 µM | [2] 26.1 µM | [3] 0.522 µM | [13] 3.69 µM | [4] 0.928 µM | [5] 0.414 µM | [7] 14.7 µM | [8] 0.585 µM | [9] 3.69 µM | [10] 16.5 µM | [11] 5.9 µM

CCN1CCN(Cc2ccc(-c3cc4c(N[C@H](C)c5ccccc5)ncnc4[nH]3)cc2)CC1
active: [1] 30.2 µM | [2] 2.69 µM | [3] 0.759 µM | [13] 13.5 µM | [4] 12 µM | [5] 1.51 µM | [7] 33.9 µM | [8] 15.1 µM | [9] 4.27 µM | [10] 4.79 µM | [11] 10.8 µM | Furin (Homo sapiens) 27.8 µM | [14] 44.1 µM | [15] 49.4 µM | [12] 17.1 µM

Nc1ccccc1NC(=O)c1ccc(CNc2nccc(-c3cccnc3)n2)cc1
inactive: [2] | [3] | [13] | [16] | [12]
active: [1] 1.47 µM | [4] 0.414 µM | [7] 1.17 µM | [8] 1.65 µM

NC(=O)Nc1cc(-c2cccc(F)c2)sc1C(=O)N[C@H]1CCCNC1
active: [1] 1.04 µM | [2] 0.827 µM | [3] 0.737 µM | [13] 1.04 µM | [16] 20.8 µM | [4] 1.17 µM | [5] 1.47 µM | [7] 6.57 µM | [9] 1.65 µM | [10] 0.737 µM | [11] 3.72 µM

Cc1nc2cnc3ccc(C#Cc4cccnc4)cc3c2n1-c1ccc(C(C)(C)C#N)cc1
inactive: [12]
active: [1] 6.76 µM | [2] 1.51 µM | [3] 0.676 µM | [4] 2.14 µM | [5] 0.851 µM | [7] 1.91 µM | [8] 1.35 µM | [9] 5.37 µM | [10] 3.39 µM | [11] 2.15 µM

CC1=C(CO)C(=O)O[C@@H]([C@@H](C)[C@H]2CC[C@H]3[C@@H]4C[C@H]5O[C@]56[C@@H](O)C=CC(=O)[C@]6(C)[C@@H]4CC[C@]23C)C1
inactive: [1] | [2] | [3] | [4] | [5] | [9] | [11] | [12]

CNC(=O)c1ccccc1Nc1nc(Nc2ccc(N3CCOCC3)cc2OC)ncc1Cl
active: [1] 9.27 µM | [2] 13.1 µM | [3] 0.827 µM | [4] 13.1 µM | [5] 0.928 µM | [7] 4.14 µM | [9] 1.47 µM | [10] 2.93 µM | [11] 1.18 µM
inactive: [8]
